Source: PubChem BioAssay (National Center for Advancing Translational Sciences (NCATS))
CHX counter – affects cycloheximide protein synthesis inhibition readout, counter-screen. cell reporter, cycloheximide protein synthesis inhibition counterscreen. max response, %. hit rate 12% among 300,000. AID 2314; in the data active means max response mostly above about 13%, no sharp cut-off; inactive means mostly below about 14%; further: read at 38.3 µM for the half of the compounds with a filed dose; 0% is about no effect
Shiga toxin inh – blocks Shiga toxin action in Vero cells | hit rate 9.2% among 290,000 | Vero cells, Shiga toxin protein synthesis inhibition reporter | inhibition, % at 38.7 µM; in the data active means inhibition mostly above about 28%, no sharp cut-off; inactive means mostly below about 43%; further: 0% is about no effect
Marburg entry inh – Marburg virus entry inhibition; Marburg virus pseudotyped entry inhibition, cell reporter; Potency, µM (titrated, usually from 37.8 µM), inactives show top-dose activity change, negative = inhibition, most hits filed as inhibitors; hit rate 1.8% among 300,000; AID 540276; calls by dose curve; tested in HEK293 cells; further: potency means the concentration at half of the fitted maximal effect; on the % scale 0 is the no-effect control and ±100 the full control effect
LASV entry inh – Lassa virus entry inhibition; Lassa virus pseudotype entry inhibition, cell reporter; Potency, µM (titrated, usually from 37.9 µM), for inactives: at the top dose activity change, negative = inhibition, actives largely listed as inhibitors; hit rate 1.2% among 300,000; AID 540256; calls by dose curve; tested in HEK293 cells; further: potency means the concentration at half of the fitted maximal effect; on the % scale 0 is the no-effect control and ±100 the full control effect; nearly all actives have a fitted effect of over 50% in size
The depositor's hits bear a star; ? = inconclusive; . = no result shown; [ ] = dose if it differs, or a comment. Rows were chosen to be rich in hits. Some 12% of all compounds tested hit in one or more screens of this group.

SMILES	CHX counter	Shiga toxin inh	Marburg entry inh	LASV entry inh
N#C/C(=C(/O)COc1ccccc1)c1nc2ccccc2s1	-2.6	-18.4	16.3%[46.1 µM]	?
CC(C)C1Oc2ccccc2C(=O)N(CC(=O)c2ccc3c(c2)OCCO3)C1=O (configuration not stated)	47.4*	91.5*	.	.
N/C(=N\OC(=O)CCC1CCCCC1)c1cccnc1	16.8*	35.4*	15.9%	21.7%
Cc1cc(/C=C2/NC(=O)NC2=O)c(C)n1-c1ccccn1	19.0*	18.5	?	-15.3%
O=C(Nc1ccccc1C(F)(F)F)N1CCCCCC1	9.6*	34.7*	2.1%	4.1%
O=C(CN1C(=O)C2C3C=CC(C3)C2C1=O)OCC(=O)c1ccc(Cl)cc1 (configuration not stated)	13.3	-3.6	-7.2%[46.1 µM]	-0.5%[46.1 µM]
COc1ccc(CN(C(=O)c2cc3ccccc3oc2=O)C2CCCC2)cc1	-1.2	11.6	4.2%[46.1 µM]	-3.3%
COc1ccccc1N1CCN(C(=O)/C=C/c2ccc3c(c2)OCO3)CC1	-1.6	-21.4	2.0%	15.0%
O=[N+]([O-])c1ccc2c(c1)C(N1CCOCC1)/C(=C/COc1ccc3ccccc3c1Br)O2 (configuration not stated)	11.6	-5.7	12.6µM*	?
O=C(OCC(=O)N1CCCC1)c1cccs1	42.2*	72.0*	?	14.0%
CC(C)c1ccc(-c2csc(NC(=O)c3cccs3)c2C(=O)O)cc1	15.0	34.3*	.	.
C=CCNC(=O)COc1ccc(S(=O)(=O)N2CCCC2)cc1	-4.5	12.3	23.6%[46.1 µM]	8.1%
CCOC(=O)c1ccc(NC(=O)N2CCN(C(=O)c3ccco3)CC2)cc1	-3.9	-5.0	-0.8%	-3.2%
CC1CCCCN1CCCNC(=O)CN1C(=O)c2cccnc2Oc2ccc(Cl)cc21 (configuration not stated)	5.2	0.5	-4.2%[46.1 µM]	5.5%[46.1 µM]
Cc1nnc(Sc2cc(C(=O)NCc3ccco3)c3ccccc3n2)s1	35.4*	59.9	-4.6%	-1.2%
NS(=O)(=O)c1ccc(NNC(=O)c2ccccc2C(=O)O)cc1	28.6*	89.5	.	.
Cc1cc(OC(=O)N(C)C)nn1C(=O)N(C)C	-6.5	-4.7	.	.
CC(=O)Nc1ccc(NC(=S)Nc2ccc(F)cc2)cc1	-0.6	19.8	24.7%[46.1 µM]	12.3%
N#CC(C#N)=C1C=CC=CN1/C(=C\c1ccco1)C(=O)c1ccc(-c2ccccc2)cc1	10.7	-9.9	15.8µM*	?
O=C(Nc1nc2cc3c(cc2s1)OCO3)C1CCCCC1	89.2*	108.3*	.	.
CC(C)(C)C(=O)/C=c1\s/c(=C\c2ccc(-c3ccc([N+](=O)[O-])cc3)o2)c(=O)n1CC(=O)NC(N)=O	13.9	10.0	-8.2%[46.1 µM]	4.6%
CC1C/C(=C/c2ccccn2)C(=O)/C(=C/c2ccccn2)C1 (configuration not stated)	10.2	-8.8	?	3.98µM*
CCC(O)C1CCN(C(=O)c2cc(COc3ccc(F)cc3F)on2)CC1 (configuration not stated)	16.9	17.1	.	.
CC(NC(=O)Cc1ccc(NC(=O)N2CCSc3ncccc32)cc1)c1ccccc1 (configuration not stated)	.	.	.	-6.8%[46.1 µM]
O=[N+]([O-])c1cc(Cl)ccc1NCCNS(=O)(=O)c1ccccc1	18.7*	36.4*	-1.3%	18.0%
SMILES	CHX counter	Shiga toxin inh	Marburg entry inh	LASV entry inh
CCOC(=O)c1sc(NC(=O)c2ccccc2OCC)nc1C	36.3*	68.5	-3.6%	-7.4%
Nc1ccc(Cl)cc1/C(=N\O)c1ccccc1	.	.	-21.7%	.
CC(C)c1cc(C(C)C)c(S(=O)(=O)N2CCNCC2)c(C(C)C)c1	.	.	10µM*	?
O=C(Nc1cccc(Cl)c1)Nc1ccc2c(c1)C(=O)OC2	17.2	24.4	-3.8%	-0.3%
O=C(c1ccc(COc2ccccc2Cl)o1)N1CCCC1	15.5*	24.0	-12.1%[46.1 µM]	2.9%
Cc1ccc(Cn2c(N)nc3ccccc32)cc1	1.1	-11.3	?	-16.1%[46.1 µM]
COc1ccc(NC(=O)c2cc(-c3ccccc3OC)on2)cc1	19.4*	88.5*	-22.2%	?
COc1ccc(C)cc1NC(=O)c1cc(S(=O)(=O)N2CCc3ccccc3C2)ccc1F	.	.	.	16.2%[46.1 µM]
Cc1ccc(C(=O)Nc2cccnc2)cc1S(=O)(=O)N1CCOCC1	4.7	13.7	-5.7%	5.1%
CCOC(=O)C1C(c2cccs2)NC(=O)N(C)C1(O)C(F)(F)F (configuration not stated)	-3.3	-3.2	7.5%	-6.9%
Cc1ccc(N(CC(=O)Nc2ccc(Br)c(C)c2)S(=O)(=O)c2c(C)[nH]c(=O)[nH]c2=O)cc1	-4.3	-3.9	26.8%[46.1 µM]	5.5%[46.1 µM]
COc1ccc(-c2nc3ccccc3s2)cc1NC(=O)c1ccc(F)cc1	.	.	-3.7%[46.1 µM]	1.3%[46.1 µM]
O=C(Nc1cccc(NC(=O)c2cccs2)c1)c1ccc([N+](=O)[O-])o1	13.5*	18.4	?	?
O=C(Cc1ccc(S(=O)(=O)N2CCOCC2)s1)Nc1cc(Cl)ccc1Cl	.	.	-7.4%[46.1 µM]	2.3%
Cc1ccc(/C(N)=N/OC(=O)C23CC4CC(CC(C4)C2)C3)cc1	22.8*	101.5*	2.6%	-16.8%
CC(=O)Nc1ccc(-c2cn3ccsc3n2)cc1	30.4*	62.3*	-21.6%	?
CCOCCn1c(=NC(=O)CSCC(=O)N2CCOCC2)sc2cc(OC)ccc21	-0.8	-9.2	.	.
CCSc1nnc(NC(=O)c2cc(C)oc2C)s1	38.4*	59.4*	29.1%	?
Cc1ccc(NC(=O)Cn2c(/C=C/c3ccccc3)nc3ccccc32)cc1C	18.5*	19.2	-29.1%	-16.6%
Oc1cccc2c(NC(=S)Nc3ccc(SC(F)F)cc3)cccc12	82.3*	134.9*	-30.4%	-11.9%
O=C(Nc1nc2ccccc2[nH]1)c1cccc(S(=O)(=O)N2CCOCC2)c1	38.5*	42.4*	-3.9%	2.6%
Cc1ccc(SC/C(O)=C(\C#N)c2nc3ccccc3s2)cc1	10.5	12.2	-3.7%	-3.4%
O=C(Cn1cc(C(F)(F)F)ccc1=O)NCc1ccc(F)cc1	29.3*	36.1*	1.3%[46.1 µM]	.
O=C(N/N=C\c1ccc(CNS(=O)(=O)c2ccccc2)o1)C(=O)Nc1ccc(F)cc1	14.0*	-3.8	-14.1%	5.5%
CCC/C(=N\NC(=O)CCC(=O)NCc1ccccc1)c1ccccc1	1.2	-6.1	?	3.98µM*
SMILES	CHX counter	Shiga toxin inh	Marburg entry inh	LASV entry inh
Cc1cc(C)n(CC(=O)N2CCCC(C(=O)c3cccc(OC(C)C)c3)C2)n1 (configuration not stated)	-2.0	-12.2	-22.5%[46.1 µM]	22.6%
COc1cc(/C=N\n2nnnc2N)ccc1OCc1ccc(F)cc1	33.0	-5.3	34.7%	-15.3%
CCNC(=O)COC(=O)c1cccc(Br)c1	1.7	-2.6	-2.9%[46.1 µM]	-9.9%
CCC(=O)Nc1ccc(N2CCN(C(=O)c3ccccc3C)CC2)cc1	0.7	-4.6	2.3%	7.0%
COc1cc(OC)cc(C(=O)NCCc2csc(-c3cccc(C)c3)n2)c1	.	.	.	-12.7%[46.1 µM]
N/C(=N\OC(=O)CC1CCCCC1)c1cccc([N+](=O)[O-])c1	35.1*	82.8*	31.2%	0.1%
Cc1ccc(-c2nsc(SCC(=O)Nc3ccc4c(c3)OCO4)n2)cc1	18.2*	23.8*	30.4%	-4.0%
COc1ccccc1NC(=O)CSc1nc2c(oc3ccccc32)c(=O)n1-c1ccccc1F	.	.	-10.2%[46.1 µM]	.
O=C(CCSc1ccccc1)N1CCCC1	46.4*	79.4*	-29.8%[46.1 µM]	?
COC(=O)[C@H](C)N1CC=CCOc2c(Cl)cc(Cl)cc2[S+]1(=O)[O-]	.	.	.	-4.2%[46.1 µM]
CN(C)CCCOC(=O)COc1ccc(C(C)(C)C)cc1	-1.4	15.6	3.5%	?
c1ccc(-c2nnc3n2CCCC3)cc1	-3.6	3.9	25.3%	24.0%
O=C(COc1ccc2ccc(=O)oc2c1)c1ccccc1	22.8*	31.3	15.4%	27.6%
O=C(Nc1ccc(Oc2ccc3nc(NC(=O)c4ccco4)[nH]c3c2)cc1)Nc1cc(C(F)(F)F)ccc1F	.	.	.	7.91µM*
